PubChem BioAssay (EPA / NIEHS)
Active and inactive are the calls of the source. The calls were made as follows: active = hit-call score of the fitted dose curve at least 0.9, where 1 is the maximum; inactive = score below 0.9.

Columns and labels:
[1] = CEETOX_H295R_OHPROG: CeeTox H295R High-throughput Steroidogenesis Assay for OH-Progesterone (OHPROG) (AID 2283435); conditions: actives raise or lower the signal;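 as to AC50: human adrenal H295R cells primed 48 h with 10 µM forskolin; 17alpha-hydroxyprogesterone secreted into medium measured by HPLC-MS/MS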
Summary of the method: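 Human adrenocortical H295R cells, passage 10 or lower, were treated with chemical for 48 h after forskolin priming, and hormone output in the medium was quantified by LC-MS/MS.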

[2] = CEETOX_H295R_ANDR: CeeTox H295R High-throughput Steroidogenesis Assay for Androstenedione (ANDR) (AID 2283436); conditions: actives raise or lower the signal;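 also: human H295R adrenal cells exposed for 48 h with androstenedione measured in medium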
Summary of the method: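 Steroidogenesis in H295R adrenal cells after 48 h dosing; androstenedione quantified by LC-MS/MS, with DMSO as negative control and baseline for bidirectional curve fitting.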

[3] = CEETOX_H295R_ESTRONE: CeeTox H295R High-throughput Steroidogenesis Assay for Estrone (AID 2283441); conditions: actives raise or lower the signal;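 also: estrone secreted into medium measured by LC-MS/MS after dansyl derivatization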;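 as to AC50: human adrenal H295R cells prestimulated with forskolin for two days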
Summary of the method: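 Forskolin-stimulated H295R cells are treated 48 h with chemical, and estrone in the medium is measured by LC-MS/MS. Activity is fitted in both directions relative to DMSO controls, with chemicals diluted until MTT viability reaches at least 70%.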

[4] = read-out: Tumor necrosis factor receptor superfamily member 6 (Homo sapiens) (UniProt P25445); test: LTEA_HepaRG_FAS: Life Technologies and Expression Analysis (LTEA) Assay for Fas cell surface death receptor (FAS) using HepaRG (AID 2283447); conditions: mRNA level, 48 h; actives raise or lower the signal
Summary of the method: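 Differentiated human HepaRG cells, pre-cultured 48 h, were exposed in duplicate for 48 h to 8-point half-log concentrations (top 100 uM, 0.5% DMSO) in serum-free induction medium; FAS mRNA measured by qRT-PCR, normalized to ACTB/GAPDH/POLR2A, bidirectional fit versus DMSO.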

[5] = read-out: Fatty acid synthase (Homo sapiens) (UniProt P49327); test: LTEA_HepaRG_FASN: Life Technologies and Expression Analysis (LTEA) Assay for Fatty Acid Synthase (FASN) using HepaRG (AID 2283448); conditions: mRNA level, 48 h; actives raise or lower the signal
Summary of the method: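 In human HepaRG cultures, 48 h chemical exposure (up to 100 uM, 0.5% DMSO) preceded TaqMan qRT-PCR of FASN.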

[6] = read-out: Cyclin D2 (CCND2), CCND2 (gene 894); test: LTEA_HepaRG_CCND2: Life Technologies and Expression Analysis (LTEA) Assay for Cyclin D2 (CCND2) using HepaRG (AID 2283449); conditions: mRNA level, 48 h; actives raise or lower the signal;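 also: CCND2 transcript measured by TaqMan qRT-PCR and normalised to three housekeeping genes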
Summary of the method: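 In this HepaRG study, an eight-point concentration series (max 100 uM, 0.5% DMSO) is applied for 48 h. CCND2 mRNA change is derived by qRT-PCR normalised to ACTB, GAPDH and POLR2A.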

[7] = read-out: Cyclin Dependent Kinase Inhibitor 1A (CDKN1A), CDKN1A (gene 1026); test: LTEA_HepaRG_CDKN1A: Life Technologies and Expression Analysis (LTEA) Assay for Cyclin Dependent Kinase Inhibitor 1A (CDKN1A) using HepaRG (AID 2283450); conditions: mRNA level, 48 h; actives raise or lower the signal
Summary of the method: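 Gain or loss of CDKN1A transcript is scored by bidirectional fitting against 0.5% DMSO vehicle. Human HepaRG cultures receive chemicals for 48 h across an 8-point series peaking at 100 uM; expression comes from qRT-PCR.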

[8] = read-out: Cyclin D1 (CCND1), CCND1 (gene 595); test: LTEA_HepaRG_CCND1: Life Technologies and Expression Analysis (LTEA) Assay for Cyclin D1 (CCND1) using HepaRG (AID 2283451); conditions: mRNA level, 48 h; actives raise or lower the signal
Summary of the method: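 Expression change is measured by qRT-PCR in HepaRG cells after 48 h treatment across eight concentrations topping at 100 uM, with duplicate wells and DMSO (0.5%) serving as baseline for bidirectional fitting.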

[9] = read-out: catalase (CAT), CAT (gene 847); test: LTEA_HepaRG_CAT: Life Technologies and Expression Analysis (LTEA) Assay for catalase (CAT) using HepaRG (AID 2283452); conditions: mRNA level, 48 h; actives raise or lower the signal;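 as to AC50: TaqMan qRT-PCR signal normalized to ACTB GAPDH and POLR2A housekeeping genes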
Summary of the method: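 Differentiated HepaRG cells in serum-free induction medium were dosed 48 h in duplicate, eight half-log concentrations from 100 uM in 0.5% DMSO. Transcript measured by TaqMan qRT-PCR, normalised to ACTB/GAPDH/POLR2A, fitted bidirectionally against DMSO.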

[10] = read-out: flavin-containing dimethylaniline monooxygenases 3 (FMO3), FMO3 (gene 2328); test: LTEA_HepaRG_FMO3: Life Technologies and Expression Analysis (LTEA) Assay for flavin-containing dimethylaniline monooxygenases 3 (FMO3) using HepaRG (AID 2283453); conditions: mRNA level, 48 h; actives raise or lower the signal
Summary of the method: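 Eight-point concentration-response in serum-free HepaRG cultures (top 100 uM, 0.5% DMSO, 48 h). Read-out: FMO3 mRNA level normalized to three endogenous control genes, fitted bidirectionally versus vehicle.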

[11] = read-out: Cytochrome P450 (CYP1A1), CYP1A1 (gene 1543); test: LTEA_HepaRG_CYP1A1: Life Technologies and Expression Analysis (LTEA) Assay for Cytochrome P450 (CYP1A1) using HepaRG (AID 2283454); conditions: mRNA level, 48 h; actives raise or lower the signal
Summary of the method: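 Using HepaRG cultures with 0.5% DMSO as vehicle, eight-concentration exposures (max 100 uM) lasted 48 h. Transcript levels were measured by TaqMan qRT-PCR and normalized to ACTB, GAPDH and POLR2A.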

[12] = read-out: CFLAR gene, CFLAR (gene 8837); test: LTEA_HepaRG_CFLAR: Life Technologies and Expression Analysis (LTEA) Assay for CFLAR gene using HepaRG (AID 2283455); conditions: mRNA level, 48 h; actives raise or lower the signal
Summary of the method: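 Gain- or loss-of-signal changes in CFLAR transcript were fitted bidirectionally relative to 0.5% DMSO. Cells (HepaRG, duplicate wells) were dosed for 48 h across eight half-log concentrations topping at 100 uM; quantitation by TaqMan qRT-PCR.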

[13] = read-out: Forkhead box O1 (FOXO1), FOXO1 (gene 2308); test: LTEA_HepaRG_FOXO1: Life Technologies and Expression Analysis (LTEA) Assay for Forkhead box O1 (FOXO1) using HepaRG (AID 2283456); conditions: mRNA level, 48 h; actives raise or lower the signal
Summary of the method: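 Using one lot of HepaRG hepatic cells kept in 0.5% DMSO, the team applied test chemicals in duplicate, half-log dilutions from 100 uM, for 48 h. Expression, normalised to ACTB/GAPDH/POLR2A, was compared with vehicle in either direction.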

[14] = CEETOX_H295R_TESTO: CeeTox H295R High-throughput Steroidogenesis Assay for Testosterone (TESTO) (AID 2283457); conditions: actives raise or lower the signal
Summary of the method: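 Steroidogenesis in H295R cells following OECD 456 with minor changes; 48 h exposure. Medium testosterone by HPLC-MS/MS, DMSO as baseline, with MTT viability run in parallel.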

[15] = read-out: growth arrest and DNA damage 45 (GADD45A), GADD45A (gene 1647); test: LTEA_HepaRG_GADD45A: Life Technologies and Expression Analysis (LTEA) Assay for growth arrest and DNA damage 45 (GADD45A) using HepaRG (AID 2283458); conditions: mRNA level, 48 h; actives raise or lower the signal
Summary of the method: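 Eight-point concentration-response in HepaRG cells: 48 h chemical exposure, 0.5% DMSO vehicle, top dose 100 uM. Normalized qRT-PCR mRNA readout with bidirectional fitting relative to DMSO.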

[16] = CEETOX_H295R_OHPREG: CeeTox H295R High-throughput Steroidogenesis Assay for OH-Pregnenolone (OHPREG) (AID 2283434); conditions: actives raise or lower the signal
Summary of the method: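 Readout: HPLC-MS/MS of 17alpha-hydroxypregnenolone in medium after 48 h chemical exposure of H295R cells pretreated with forskolin. Values fitted bidirectionally relative to DMSO; chemicals reducing viability to 20–70% were retested after 10-fold dilution.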

[17] = CEETOX_H295R_CORTIC: CeeTox H295R High-throughput Steroidogenesis Assay for Corticosterone (CORTIC) (AID 2283437); conditions: actives raise or lower the signal;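 also: corticosterone secreted into medium quantified by mass spectrometry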
Summary of the method: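 Steps: seed H295R, adhere overnight; 10 uM forskolin 48 h; replace with chemical (0.1% DMSO) 48 h; extract medium with MTBE; quantify corticosterone by HPLC-MS/MS; score bidirectionally vs DMSO.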

[18] = CEETOX_H295R_CORTISOL: CeeTox H295R High-throughput Steroidogenesis Assay for Cortisol (AID 2283438); conditions: actives raise or lower the signal;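 also: cortisol secreted into medium quantified by LC-MS/MS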
Summary of the method: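 Steroidogenesis in H295R, per modified OECD 456: 48 h forskolin (10 uM), then 48 h exposure, 0.1% DMSO. Cortisol by extraction and tandem MS; viability by MTT (570/650 nm); cytotoxic chemicals diluted and re-tested.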

[19] = CEETOX_H295R_ESTRADIOL: CeeTox H295R High-throughput Steroidogenesis Assay for Estradiol (AID 2283440); conditions: actives raise or lower the signal;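 also: estradiol secreted into medium quantified by LC-MS/MS after dansyl derivatisation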
Summary of the method: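 Readout is estradiol in conditioned medium, quantified by reverse-phase HPLC-MS/MS against a 7-point standard curve. Cells: H295R, forskolin-stimulated, then dosed 48 h in 0.1% DMSO; activity fitted in both directions relative to DMSO.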

[20] = read-out: Forkhead box O3 (FOXO3), FOXO3 (gene 2309); test: LTEA_HepaRG_FOXO3: Life Technologies and Expression Analysis (LTEA) Assay for Forkhead box O3 (FOXO3) using HepaRG (AID 2283459); conditions: mRNA level, 48 h; actives raise or lower the signal
Summary of the method: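 Gene-expression endpoint: FOXO3 transcript level by qRT-PCR in HepaRG cultures treated 48 h with chemicals up to 100 uM (half-log, 0.5% DMSO vehicle).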

Measured: AC50

Sequence of Fatty acid synthase (Homo sapiens) (P49327 whole entry, looked up): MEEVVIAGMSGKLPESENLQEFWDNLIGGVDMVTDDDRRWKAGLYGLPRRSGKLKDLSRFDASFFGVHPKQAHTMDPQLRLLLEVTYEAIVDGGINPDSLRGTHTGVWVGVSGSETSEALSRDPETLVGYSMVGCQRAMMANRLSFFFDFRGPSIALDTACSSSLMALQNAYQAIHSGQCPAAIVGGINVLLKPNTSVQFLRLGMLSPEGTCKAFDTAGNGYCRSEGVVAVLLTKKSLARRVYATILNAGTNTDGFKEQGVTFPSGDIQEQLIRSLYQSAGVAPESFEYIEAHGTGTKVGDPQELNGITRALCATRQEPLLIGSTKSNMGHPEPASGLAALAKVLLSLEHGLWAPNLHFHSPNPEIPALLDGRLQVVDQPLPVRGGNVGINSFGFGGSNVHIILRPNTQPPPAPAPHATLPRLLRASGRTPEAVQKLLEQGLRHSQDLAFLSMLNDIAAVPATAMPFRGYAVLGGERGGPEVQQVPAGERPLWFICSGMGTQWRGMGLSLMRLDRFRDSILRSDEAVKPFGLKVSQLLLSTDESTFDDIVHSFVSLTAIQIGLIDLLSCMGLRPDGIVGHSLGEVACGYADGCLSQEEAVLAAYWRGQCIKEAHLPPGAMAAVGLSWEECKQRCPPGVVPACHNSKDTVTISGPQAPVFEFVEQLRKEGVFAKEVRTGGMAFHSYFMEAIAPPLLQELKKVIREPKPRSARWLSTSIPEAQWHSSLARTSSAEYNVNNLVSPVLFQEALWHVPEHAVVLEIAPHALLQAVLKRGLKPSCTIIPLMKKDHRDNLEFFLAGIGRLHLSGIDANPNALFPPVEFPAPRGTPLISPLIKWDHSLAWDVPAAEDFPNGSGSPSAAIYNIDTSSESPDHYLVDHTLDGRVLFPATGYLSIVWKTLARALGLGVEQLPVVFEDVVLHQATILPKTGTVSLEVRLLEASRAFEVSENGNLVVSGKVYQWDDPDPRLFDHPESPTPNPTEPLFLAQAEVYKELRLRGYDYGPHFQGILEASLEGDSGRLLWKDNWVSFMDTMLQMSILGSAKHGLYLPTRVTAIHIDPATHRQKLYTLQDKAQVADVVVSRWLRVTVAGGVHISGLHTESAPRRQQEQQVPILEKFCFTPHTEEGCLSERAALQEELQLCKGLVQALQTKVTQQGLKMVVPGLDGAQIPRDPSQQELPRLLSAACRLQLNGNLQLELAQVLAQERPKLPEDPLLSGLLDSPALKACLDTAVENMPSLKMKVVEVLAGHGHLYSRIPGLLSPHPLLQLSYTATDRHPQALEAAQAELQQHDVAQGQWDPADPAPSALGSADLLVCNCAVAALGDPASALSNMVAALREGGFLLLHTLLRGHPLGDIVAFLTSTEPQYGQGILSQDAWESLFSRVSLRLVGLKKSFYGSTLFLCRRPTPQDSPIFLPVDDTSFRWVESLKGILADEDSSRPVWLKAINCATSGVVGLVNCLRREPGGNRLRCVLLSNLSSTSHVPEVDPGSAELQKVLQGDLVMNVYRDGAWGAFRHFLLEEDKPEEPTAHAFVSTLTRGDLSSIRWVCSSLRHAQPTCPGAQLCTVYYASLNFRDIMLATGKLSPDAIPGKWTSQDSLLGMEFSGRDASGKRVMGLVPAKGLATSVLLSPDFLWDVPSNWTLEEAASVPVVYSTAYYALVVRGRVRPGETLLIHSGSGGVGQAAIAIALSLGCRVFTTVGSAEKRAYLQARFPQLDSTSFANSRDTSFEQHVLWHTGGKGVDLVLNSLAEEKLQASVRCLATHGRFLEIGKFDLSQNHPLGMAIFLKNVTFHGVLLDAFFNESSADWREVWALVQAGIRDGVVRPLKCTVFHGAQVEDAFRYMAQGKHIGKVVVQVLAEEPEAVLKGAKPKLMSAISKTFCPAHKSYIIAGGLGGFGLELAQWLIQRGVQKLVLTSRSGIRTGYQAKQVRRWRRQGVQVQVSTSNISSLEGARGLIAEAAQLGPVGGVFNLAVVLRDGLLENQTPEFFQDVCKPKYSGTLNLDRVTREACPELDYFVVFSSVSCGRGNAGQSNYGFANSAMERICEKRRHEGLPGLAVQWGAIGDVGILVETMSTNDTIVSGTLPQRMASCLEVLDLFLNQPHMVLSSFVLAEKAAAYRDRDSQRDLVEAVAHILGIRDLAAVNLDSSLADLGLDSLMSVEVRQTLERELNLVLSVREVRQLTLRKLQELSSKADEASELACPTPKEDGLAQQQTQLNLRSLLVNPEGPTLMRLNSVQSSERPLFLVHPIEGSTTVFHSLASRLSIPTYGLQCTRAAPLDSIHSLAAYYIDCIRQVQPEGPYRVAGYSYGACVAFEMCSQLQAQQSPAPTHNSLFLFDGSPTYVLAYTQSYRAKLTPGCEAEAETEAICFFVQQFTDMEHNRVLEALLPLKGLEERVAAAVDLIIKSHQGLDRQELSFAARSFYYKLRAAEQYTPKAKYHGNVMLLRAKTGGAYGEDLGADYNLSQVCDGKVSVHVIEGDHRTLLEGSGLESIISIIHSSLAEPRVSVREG

CCOc1cc(C(C)(C)C)ccc1C1COC(c2c(F)cccc2F)=N1 (configuration not stated)
active: [11] 19.2 µM
not listed: [16] | [17] | [18] | [19] | [20]
inactive: all other assays above

Cc1nc(N(C)C)nc(OC(=O)N(C)C)c1C
active: [11] 34.3 µM
not listed: [2] | [13] | [14] | [20]
inactive: all other assays above

CC(C)Oc1cccc(NC(=O)c2ccccc2C(F)(F)F)c1
active: [1] 13.7 µM | [18] 37.5 µM | [5] 65.2 µM | [6] 0.0398 µM | [11] 81.6 µM
not listed: [2] | [13] | [14]
inactive: all other assays above

CC1(C)CCC(=Cc2ccc(Cl)cc2)C1(O)Cn1cncn1 (configuration not stated)
active: [18] 5 µM | [5] 6.85 µM | [11] 11.2 µM
not listed: [6] | [13] | [20]
inactive: all other assays above

COC(=O)NC(=S)Nc1ccccc1NC(=S)NC(=O)OC
active: [11] 39.2 µM
not listed: [2] | [13] | [14] | [20]
inactive: all other assays above

CCSC(=O)N1CCCCCC1
not listed: [2] | [6] | [13] | [14] | [17] | [18] | [20]
inactive: all other assays above

COc1cc(Cl)c(OC)cc1Cl
active: [11] 27.9 µM
not listed: [2] | [14] | [20]
inactive: all other assays above

Nc1cnn(-c2ccccc2)c(=O)c1Cl
active: [11] 71.7 µM
not listed: [2] | [14] | [20]
inactive: all other assays above

N#CN=C1SCCN1Cc1ccc(Cl)nc1
active: [16] 50 µM
not listed: [2] | [3] | [14] | [19] | [20]
inactive: all other assays above

CC(C)Nc1nc(Cl)nc(NC(C)C)n1
active: [3] 23.1 µM | [9] 16.8 µM | [11] 41.2 µM
not listed: [2] | [14] | [17] | [18] | [20]
inactive: all other assays above

CC1(C)C(C=C(Cl)Cl)C1C(=O)OC(C#N)c1cccc(Oc2ccccc2)c1 (configuration not stated)
active: [11] 28.8 µM
not listed: [2] | [14]
inactive: all other assays above

N#Cc1c(Cl)cccc1Cl
active: [11] 50 µM
not listed: [2] | [13] | [14]
inactive: all other assays above

CC(C)(C)C(=O)C(Oc1ccc(Cl)cc1)n1cncn1 (configuration not stated)
active: [16] 21.6 µM | [1] 21 µM | [18] 21.2 µM | [19] 21.7 µM | [3] 41.2 µM | [5] 50 µM | [11] 37 µM
not listed: [2] | [13] | [14]
inactive: all other assays above

COP(=S)(OC)Oc1ccc([N+](=O)[O-])c(C)c1
active: [1] 2.22 µM | [11] 50 µM
not listed: [2] | [13] | [14] | [20]
inactive: all other assays above

CCOC(=O)C(C)OC(=O)c1cc(Oc2ccc(C(F)(F)F)cc2Cl)ccc1[N+](=O)[O-] (configuration not stated)
active: [5] 35.1 µM | [11] 50 µM | [15] 50 µM
not listed: [2] | [6] | [13] | [14]
inactive: all other assays above
